Luciferase inh: inhibitors of firefly (Photinus pyralis) luciferase; P08659; purified P. pyralis luciferase, luminescence, biochemical; Potency, µM (top dose mostly 115 µM), hits mostly inhibitors; 76,000 tested, 2.5% active; AID 1347043; note: nearly all actives have a fitted effect of over 65% in size
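Cell-free enzyme assay, 10nM P. pyralis luciferase, luciferin and ATP each at 10uM. Inhibition profiled over a 6-point titration, read as luminescence.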
3T3 cytotox: cytotoxic compounds in NIH 3T3 cells; NIH 3T3 viability, CellTiter-Glo ATP luminescence, 48-72 h; 94,000 tested, 4.3% active; Potency, µM (titrated, usually from 96.7 µM), actives largely listed as inhibitors; note: nearly all actives have a fitted effect of over 55% in size
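Cells were seeded at 400 per well, treated with pin-transferred compound, and kept 48 or 72 hr at 37 °C before CellTiter-Glo addition and luminescence imaging of cellular ATP.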
HEK cytotox: kills HEK 293 cells; HEK 293 viability, ATP luminescence (CellTiter-Glo), 48-72 h; Potency, µM (doses to about 115 µM), actives largely listed as inhibitors; 94,000 tested, 6.6% active; AID 1345083; note: nearly all actives have a fitted effect of over 60% in size
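Read-out: CellTiter-Glo ATP luminescence. Cells: HEK 293, 250 cells/well. Exposure: 48 or 72 hr, 37 degree Celsius.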
hNpr1 antagonist: blocks ANP-stimulated signaling of human Npr1 receptor; HEK293 hNpr1 GloSensor cGMP, ANP-stimulated luminescence; Potency, µM (doses to about 46.3 µM), usual class: inhibitors; AID 1347048; 76,000 tested, 1.6% active; P16066; calls by dose curve; note: nearly all actives have a fitted effect of over 60% in size
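Compound pre-incubated 30 min at room temperature on GloSensor-loaded HEK293 cells stably carrying hNpr1 and the pGS-40F cGMP biosensor. Stimulation uses hNppA at 0.1 nM final; luminescence is taken at baseline and 20 min post-agonist.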
Npr1 antag conf: confirmation of human Npr1 natriuretic peptide receptor antagonists. HEK293 hNpr1 cGMP GloSensor luminescence, ANP-stimulated. AID 1347044. shares compounds with hNpr1 antagonist. 1,400 tested, 76% active. Potency, µM (titrated, usually from 57.6 µM), actives largely listed as inhibitors; calls by dose curve; note: nearly all actives have a fitted effect of over 70% in size
NPR2 antag: hNpr2 antagonism, selectivity versus Npr1. shares compounds with hNpr1 antagonist. 1,400 tested, 67% active. AID 1347046. Potency, µM (series often up to 57.6 µM), usual class: inhibitors. HEK293 hNpr2 GloSensor cGMP luminescence, CNP-stimulated; calls by dose curve; note: nearly all actives have a fitted effect of over 70% in size
Target sequence (P20594 whole entry, looked up): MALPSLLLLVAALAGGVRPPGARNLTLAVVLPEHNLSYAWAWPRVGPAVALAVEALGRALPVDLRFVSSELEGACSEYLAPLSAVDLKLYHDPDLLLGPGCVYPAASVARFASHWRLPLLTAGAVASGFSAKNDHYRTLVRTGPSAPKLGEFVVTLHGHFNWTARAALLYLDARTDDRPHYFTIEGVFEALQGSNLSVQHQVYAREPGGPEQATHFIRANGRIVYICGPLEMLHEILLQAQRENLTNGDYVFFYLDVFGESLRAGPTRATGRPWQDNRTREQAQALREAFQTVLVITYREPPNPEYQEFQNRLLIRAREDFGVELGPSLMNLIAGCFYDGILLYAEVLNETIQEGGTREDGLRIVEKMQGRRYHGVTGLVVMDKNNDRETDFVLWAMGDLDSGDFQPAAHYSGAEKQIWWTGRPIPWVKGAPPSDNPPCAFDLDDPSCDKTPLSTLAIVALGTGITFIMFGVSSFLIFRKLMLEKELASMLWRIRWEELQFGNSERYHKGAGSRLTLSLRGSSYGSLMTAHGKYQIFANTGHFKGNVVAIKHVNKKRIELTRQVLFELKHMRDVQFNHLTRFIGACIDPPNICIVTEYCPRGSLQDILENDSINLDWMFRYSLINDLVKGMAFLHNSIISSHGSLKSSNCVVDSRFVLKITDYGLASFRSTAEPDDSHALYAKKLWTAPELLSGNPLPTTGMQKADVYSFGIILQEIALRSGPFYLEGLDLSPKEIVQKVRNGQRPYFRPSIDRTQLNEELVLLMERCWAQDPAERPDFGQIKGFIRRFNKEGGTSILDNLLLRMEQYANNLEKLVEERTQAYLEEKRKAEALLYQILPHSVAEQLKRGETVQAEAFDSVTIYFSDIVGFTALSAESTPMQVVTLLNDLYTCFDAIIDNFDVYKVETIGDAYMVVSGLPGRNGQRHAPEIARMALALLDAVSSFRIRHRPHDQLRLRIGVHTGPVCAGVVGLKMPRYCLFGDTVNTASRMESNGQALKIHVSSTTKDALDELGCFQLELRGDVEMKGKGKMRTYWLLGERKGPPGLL
FLuc inh counter: inhibits firefly luciferase, false Npr1 antagonist flag; shares compounds with hNpr1 antagonist; purified FLuc enzyme, luminescence, Km substrate; Potency, µM (titrated, usually from 57.6 µM), actives largely listed as inhibitors; 1,400 tested, 0.7% active; AID 1347047; note: series mostly up to about 58 µM
GloSensor cGMP: control cell line activity, Npr1 antagonist counter-screen. shares compounds with hNpr1 antagonist. HEK293 GloSensor cGMP, SNP-stimulated, luminescence. Potency, µM (highest dose often 57.6 µM), hits mostly inhibitors. 1,400 tested, 69% active; calls by dose curve; note: nearly all actives have a fitted effect of over 70% in size
Hits are given with their value; 0 = inactive; ? = inconclusive; - = no result given; ! = not confirmed by another sample. A selection: hits, their analogues and other compounds. The true share with any hit is near 11%. Unless noted, calls come from the whole dose curve; as a rule, active = well fitted curve in the direction sought with a large enough effect; inconclusive = small, poorly fitted or top-dose-only effect, or another doubt; inactive = no such curve, though single readings can be large; an effect the other way counts as inactive or inconclusive.

SMILES	Luciferase inh	3T3 cytotox	HEK cytotox	hNpr1 antagonist	Npr1 antag conf	NPR2 antag	FLuc inh counter	GloSensor cGMP
COc1cccc(-c2ccccc2NC(=O)C2CCN(Cc3cc(OC)ccc3O)CC2)c1	0	?	17.8µM	?	24.3µM	?	0	27.3µM
COc1ccc(-c2noc(CC3CCN(C(=O)c4ccc(OC)nc4OC)CC3)n2)cc1	0	?	20µM	4µM	5.4µM	8.6µM	0	6.1µM
O=C(NCc1ccc(Cl)cc1)c1noc(-c2ccc(F)cc2)n1	0	0	?	0	-	-	-	-
Cc1noc(C)c1C(=O)N1CCN(c2ccc3nnc(C4CC4)n3n2)CC1	-	0	0	-	-	-	-	-
O=C(c1ccc2c(c1)OCO2)N1CCC(Cc2nc(-c3ccc(F)cc3)no2)CC1	0	?	?	2.5µM	2.4µM	2.2µM	0	1.7µM
O=C(CCC1CCN(S(=O)(=O)c2ccc(F)cc2)CC1)NCc1nc2ccccc2[nH]1	0	0	?	11µM	19µM	22µM	0	15µM
COCCOCC(=O)N1CCCCCCNC(=O)[C@@H]2C[C@@H](c3nc(Cc4ccccc4)no3)C[C@@H]21	0	0	0	0	-	-	-	-
CO[C@H]1[C@H](NC(=O)c2cc(C)nn2C)c2ccccc2C12CCNCC2	0	0	0	0	-	-	-	-
Cc1cc(CNC(=O)c2ccc3c(c2)n(CC2CC2)c(=O)n3C2CCCCC2)on1	0	?	0	5.6µM	14µM	4.8µM	0	0
COc1ccc2nc3n(c2c1)[C@@H](CNCc1ccc(C(F)(F)F)cc1)COC3	0	?	?	35µM	31µM	35µM	0	28µM
CCn1nc(C)c(CNC(=O)c2cc(COc3ccc4ncccc4c3)on2)c1C	0	?	?	10µM	22µM	19µM	0	17µM
CCN(Cc1cccc2cnccc12)CC1CCCN(CCc2cccc(F)c2)C1 (stereo unspecified)	0	40µM	18µM	?	24µM	19µM	0	0
O=C(NCC1CCCN(Cc2ncccn2)C1)c1ccc(-c2ccccc2)cc1 (stereo unspecified)	0	0	?	0	-	-	-	-
CC(=O)Nc1ccc(C(=O)N2CCC3(CC2)N=C(c2ccc(Br)cc2)NO3)cc1	0	0	?	12.6µM	19.3µM	15.3µM	0	15.3µM
Cc1ccc(N2Cc3c(ncnc3N3CCN(C)CC3)N(C)CC2=O)cc1	0	0	0	0	-	-	-	-
O=C(NCC(F)(F)F)c1cc(C2CC2)nc2onc(C3CCCN3)c12 (stereo unspecified)	-	0	0	-	-	-	-	-
c1cncc(CN2CC(N3CCc4ccccc43)C2)c1	-	0	0	-	-	-	-	-
O=C(N[C@H](c1ccccn1)C1CC(O)C1)C1(c2ccc(Cl)cc2)CCC1 (stereo partly specified)	0	0	?	?	?	19µM	0	0
O=C1c2ccccc2CN1C1CCN(Cc2ccc(C(F)(F)F)cc2)CC1	-	?	?	-	21.7µM	24.3µM	0	19.3µM
O=c1c2c(n(CCOc3ccccc3)n1-c1ccccc1)CN(Cc1nccs1)CC2	0	0	?	0	-	-	-	-
COCCCNC(=O)C(NC(=O)c1ccc(C)cc1)C1CCN(C(=O)c2cccs2)CC1 (stereo unspecified)	0	?	0	0	-	-	-	-
Cc1nn2c(c1-c1ccccc1OCc1ccccc1)N(C(=O)Cc1ccccn1)CCC2	0	?	?	?	20µM	13µM	0	0
O=c1[nH]c(C2CCN(Cc3cccc(-c4cccs4)c3)CC2)nc2ccc(F)cc12	0	28.2µM	22.4µM!	?	0	?	0	?
CC1CCc2nn3ccn(CC(=O)NCc4ccccc4)c(=O)c3c2C1 (stereo unspecified)	0	0	?	0	-	-	-	-
CCc1ccc(S(=O)(=O)c2nnn3c2nc(NCc2ccc(F)cc2)c2ccccc23)cc1	-	?	0	-	-	-	-	-
SMILES	Luciferase inh	3T3 cytotox	HEK cytotox	hNpr1 antagonist	Npr1 antag conf	NPR2 antag	FLuc inh counter	GloSensor cGMP
CC(C)c1noc(-c2cn(C3CCN(C(=O)c4ccc(F)cc4Cl)C3)nn2)n1 (stereo unspecified)	0	?	?	?	15.3µM	15.3µM	0	13.7µM
Cc1oc(-c2ccccc2)nc1CN1CCCC(C(=O)NCCc2noc(-c3ccccc3)n2)C1 (stereo unspecified)	0	?	?	12.6µM	?	?	0	?
COc1ccc(Cl)cc1C(=O)N1CCN(C(=O)c2nnn3c2COC(c2ccccc2)C3)CC1 (stereo unspecified)	0	?	?	?	?	?	0	0
COc1ccc(-c2noc(CC3CCN(C(=O)CCc4ccccc4)CC3)n2)cc1	0	?	35.5µM	12.6µM	19.3µM	21.7µM	0	17.2µM
CC(C)Cc1cn(CC2CCCN(C(=O)c3n[nH]c4c3CCCC4)C2)nn1 (stereo unspecified)	0	?	?	14µM	19µM	17µM	?	15µM
CN(C)c1cccc(C(=O)N2CCNc3cnc(Nc4cccc(C(F)(F)F)c4)nc3C2)c1	0	?	?	16µM	22µM	24µM	0	19µM
CC(C)c1nc2c(c(-c3ccc(O)cc3)n1)CN(C(=O)c1cccc(Cl)c1)CC2	0	?	?	0	-	-	-	-
COc1ccc(C2Cn3nnc(C(=O)N4CCN(C(=O)Cc5cccc(F)c5)CC4)c3CO2)cc1 (stereo unspecified)	0	0	?	?	22µM	24µM	0	19µM
O=C(c1ccccc1Cl)N1CCN(c2ccc3nnc(C4CC4)n3n2)CC1	-	0	0	-	-	-	-	-
Cc1cn2nnc(C(=O)NC3CCc4ccccc43)c2c(=O)[nH]1 (stereo unspecified)	0	?	?	0	-	-	-	-
CCNC(=O)CC1=CSC2=NC(C)=C(C(=O)Nc3ccccc3)C(c3ccc(F)cc3)N12 (stereo unspecified)	0	0	?	?	?	0	0	0
CCN(CC)C(=O)[C@@H]1C[C@@H](O)CN1C1CCN(C(=O)c2cccc(OC)c2)CC1	-	0	0	-	-	-	-	-
COc1ccc(-c2noc(CC3CCN(C(=O)COc4cccc(C)c4)CC3)n2)cc1	0	?	?	15.8µM	21.7µM	24.3µM	0	24.3µM
Cc1ccc(C(=O)N2CCC3(CC2)NC(=O)N(Cc2ccc(F)cc2)C3=O)cc1F	0	?	?	?	-	-	-	-
O=C1NCc2ccccc2CC12CCCN(CC1CC=CCC1)C2 (stereo unspecified)	-	0	0	-	0	0	0	0
CC(=O)NCCNC(=O)C[C@@H]1CCNC[C@@H]1Cc1cc(-c2ccccc2)on1	0	0	0	0	-	-	-	-
COc1cccc(CN2CCC3(CC2)CC(Cc2nc(C)no2)CCO3)n1 (stereo unspecified)	0	0	0	0	-	-	-	-
Clc1cccc(-c2cnc([C@@H]3COCCN3Cc3ncc[nH]3)[nH]2)c1	0	0	0	0	-	-	-	-
Cc1ncc(-c2ccc(F)c3cccnc23)nc1C	0	0	0	0	-	-	-	-
